The supplement of paper PMC7411054

Experiments:
Assay in all cases: phenotypically active (imaging signature differs from DMSO and reproducible) at any of 0.3-9 uM (binary (1 = active, 0 = inactive)); higher = active
Conditions in all cases: treatment time: 24 h
A549-ACTB-RAB5A = test system: A549-ACTB-RAB5A
How it was run: (§1)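 Fifteen reporter lines derived from A549, HepG2 and WPMY1 cells by gene editing, carrying BFP for segmentation plus GFP and RFP/FusionRed markers, were exposed to 0.3, 1, 3 or 9 µM for 24 h in four wells each and imaged live. Live-cell features from each well were normalised to solvent control wells. A well set counted as deviating when ≥3 of 4 wells lay beyond the 95th percentile of control Euclidean distances, and as reproducible when the median replicate Pearson correlation exceeded the 95th percentile of non-replicates. Phenotypic activity was assigned only when both criteria were met.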

A549-CANX-COX4 = test system: A549-CANX-COX4
How it was run: as §1

A549-GM130-SQSTM1 = test system: A549-GM130-SQSTM1
How it was run: as §1

A549-TP53BP1-CLTA = test system: A549-TP53BP1-CLTA
How it was run: as §1

A549-TUBA1B-RELA = test system: A549-TUBA1B-RELA
How it was run: as §1

HepG2-ACTB-RAB5A = test system: HepG2-ACTB-RAB5A
How it was run: as §1

HepG2-CANX-COX4 = test system: HepG2-CANX-COX4
How it was run: as §1

HepG2-GM130-SQSTM1 = test system: HepG2-GM130-SQSTM1
How it was run: as §1

HepG2-TP53BP1-CLTA = test system: HepG2-TP53BP1-CLTA
How it was run: as §1

HepG2-TUBA1B-RELA = test system: HepG2-TUBA1B-RELA
How it was run: as §1

WPMY1-ACTB-RAB5A = test system: WPMY1-ACTB-RAB5A
How it was run: as §1

WPMY1-CANX-COX4 = test system: WPMY1-CANX-COX4
How it was run: as §1

WPMY1-GM130-SQSTM1 = test system: WPMY1-GM130-SQSTM1
How it was run: as §1

WPMY1-TP53BP1-CLTA = test system: WPMY1-TP53BP1-CLTA
How it was run: as §1

WPMY1-TUBA1B-RELA = test system: WPMY1-TUBA1B-RELA
How it was run: as §1

Measured: phenotypically active

CC1=Nc2ccc(Cl)cc2S(=O)(=O)N1 [diazoxide]
inactive: A549-ACTB-RAB5A 0 | A549-CANX-COX4 0 | A549-GM130-SQSTM1 0 | A549-TP53BP1-CLTA 0 | A549-TUBA1B-RELA 0 | HepG2-ACTB-RAB5A 0 | HepG2-CANX-COX4 0 | HepG2-GM130-SQSTM1 0 | HepG2-TP53BP1-CLTA 0 | HepG2-TUBA1B-RELA 0 | WPMY1-ACTB-RAB5A 0 | WPMY1-CANX-COX4 0 | WPMY1-GM130-SQSTM1 0 | WPMY1-TP53BP1-CLTA 0 | WPMY1-TUBA1B-RELA 0

COC(=O)C(Cc1ccc(OCCn2c(=O)sc3cc(C(=O)c4ccccc4)ccc32)cc1)C(=O)OC
inactive: A549-ACTB-RAB5A 0 | A549-CANX-COX4 0 | A549-GM130-SQSTM1 0 | A549-TP53BP1-CLTA 0 | A549-TUBA1B-RELA 0 | HepG2-ACTB-RAB5A 0 | HepG2-CANX-COX4 0 | HepG2-GM130-SQSTM1 0 | HepG2-TP53BP1-CLTA 0 | HepG2-TUBA1B-RELA 0 | WPMY1-ACTB-RAB5A 0 | WPMY1-CANX-COX4 0 | WPMY1-GM130-SQSTM1 0 | WPMY1-TP53BP1-CLTA 0 | WPMY1-TUBA1B-RELA 0

CC1CCC(C(C)C)C(O)C1 [L-menthol]
inactive: A549-ACTB-RAB5A 0 | A549-CANX-COX4 0 | A549-GM130-SQSTM1 0 | A549-TP53BP1-CLTA 0 | A549-TUBA1B-RELA 0 | HepG2-ACTB-RAB5A 0 | HepG2-CANX-COX4 0 | HepG2-GM130-SQSTM1 0 | HepG2-TP53BP1-CLTA 0 | HepG2-TUBA1B-RELA 0 | WPMY1-ACTB-RAB5A 0 | WPMY1-CANX-COX4 0 | WPMY1-GM130-SQSTM1 0 | WPMY1-TP53BP1-CLTA 0 | WPMY1-TUBA1B-RELA 0

N=C(N)Nc1nc(CSCCC(=N)NS(N)(=O)=O)cs1 [famotidine]
inactive: A549-ACTB-RAB5A 0 | A549-CANX-COX4 0 | A549-GM130-SQSTM1 0 | A549-TP53BP1-CLTA 0 | A549-TUBA1B-RELA 0 | HepG2-ACTB-RAB5A 0 | HepG2-CANX-COX4 0 | HepG2-GM130-SQSTM1 0 | HepG2-TP53BP1-CLTA 0 | HepG2-TUBA1B-RELA 0 | WPMY1-ACTB-RAB5A 0 | WPMY1-CANX-COX4 0 | WPMY1-GM130-SQSTM1 0 | WPMY1-TP53BP1-CLTA 0 | WPMY1-TUBA1B-RELA 0

O=C(Nc1cccc(Br)c1)c1cccc(S(=O)(=O)N2CCCCCC2)c1
inactive: A549-ACTB-RAB5A 0 | A549-CANX-COX4 0 | A549-GM130-SQSTM1 0 | A549-TP53BP1-CLTA 0 | A549-TUBA1B-RELA 0 | HepG2-ACTB-RAB5A 0 | HepG2-CANX-COX4 0 | HepG2-GM130-SQSTM1 0 | HepG2-TP53BP1-CLTA 0 | HepG2-TUBA1B-RELA 0 | WPMY1-ACTB-RAB5A 0 | WPMY1-CANX-COX4 0 | WPMY1-GM130-SQSTM1 0 | WPMY1-TP53BP1-CLTA 0 | WPMY1-TUBA1B-RELA 0

CC[C@H]1OC(=O)[C@H](C)[C@@H](O[C@H]2C[C@@](C)(OC)[C@@H](O)[C@H](C)O2)[C@H](C)[C@@H](O[C@@H]2O[C@H](C)C[C@H](N(C)C)[C@H]2O)[C@](C)(O)C[C@@H](C)C(=O)[C@H](C)[C@@H](O)[C@]1(C)O [Erythromycin]
inactive: A549-ACTB-RAB5A 0 | A549-CANX-COX4 0 | A549-GM130-SQSTM1 0 | A549-TP53BP1-CLTA 0 | A549-TUBA1B-RELA 0 | HepG2-ACTB-RAB5A 0 | HepG2-CANX-COX4 0 | HepG2-GM130-SQSTM1 0 | HepG2-TP53BP1-CLTA 0 | HepG2-TUBA1B-RELA 0 | WPMY1-ACTB-RAB5A 0 | WPMY1-CANX-COX4 0 | WPMY1-GM130-SQSTM1 0 | WPMY1-TP53BP1-CLTA 0 | WPMY1-TUBA1B-RELA 0

COc1cc2c(cc1OC)C(=O)C(CC1CCN(Cc3ccccc3)CC1)C2 (stereo not given) [donepezil]
inactive: A549-ACTB-RAB5A 0 | A549-CANX-COX4 0 | A549-GM130-SQSTM1 0 | A549-TP53BP1-CLTA 0 | A549-TUBA1B-RELA 0 | HepG2-ACTB-RAB5A 0 | HepG2-CANX-COX4 0 | HepG2-GM130-SQSTM1 0 | HepG2-TP53BP1-CLTA 0 | HepG2-TUBA1B-RELA 0 | WPMY1-ACTB-RAB5A 0 | WPMY1-CANX-COX4 0 | WPMY1-GM130-SQSTM1 0 | WPMY1-TP53BP1-CLTA 0 | WPMY1-TUBA1B-RELA 0

COc1cc2ncnc(Oc3cccc(NC(=O)Nc4cc(C(C)(C)C(F)(F)F)on4)c3)c2cc1OC
inactive: A549-ACTB-RAB5A 0 | A549-CANX-COX4 0 | A549-GM130-SQSTM1 0 | A549-TP53BP1-CLTA 0 | A549-TUBA1B-RELA 0 | HepG2-ACTB-RAB5A 0 | HepG2-CANX-COX4 0 | HepG2-GM130-SQSTM1 0 | HepG2-TP53BP1-CLTA 0 | HepG2-TUBA1B-RELA 0 | WPMY1-ACTB-RAB5A 0 | WPMY1-CANX-COX4 0 | WPMY1-GM130-SQSTM1 0 | WPMY1-TP53BP1-CLTA 0 | WPMY1-TUBA1B-RELA 0

CCCCCCOc1cc2c(cc1N(C)c1ncc(C(=O)O)cn1)C(C)(C)CCC2(C)C
inactive: A549-ACTB-RAB5A 0 | A549-CANX-COX4 0 | A549-GM130-SQSTM1 0 | A549-TP53BP1-CLTA 0 | A549-TUBA1B-RELA 0 | HepG2-ACTB-RAB5A 0 | HepG2-CANX-COX4 0 | HepG2-GM130-SQSTM1 0 | HepG2-TP53BP1-CLTA 0 | HepG2-TUBA1B-RELA 0 | WPMY1-ACTB-RAB5A 0 | WPMY1-CANX-COX4 0 | WPMY1-GM130-SQSTM1 0 | WPMY1-TP53BP1-CLTA 0 | WPMY1-TUBA1B-RELA 0

C[C@@H](CO)CCC[C@@H](C)[C@H]1CC[C@H]2[C@@H]3CC=C4C[C@@H](O)CC[C@]4(C)[C@H]3CC[C@]12C [27-Hydroxycholesterol]
inactive: A549-ACTB-RAB5A 0 | A549-CANX-COX4 0 | A549-GM130-SQSTM1 0 | A549-TP53BP1-CLTA 0 | A549-TUBA1B-RELA 0 | HepG2-ACTB-RAB5A 0 | HepG2-CANX-COX4 0 | HepG2-GM130-SQSTM1 0 | HepG2-TP53BP1-CLTA 0 | HepG2-TUBA1B-RELA 0 | WPMY1-ACTB-RAB5A 0 | WPMY1-CANX-COX4 0 | WPMY1-GM130-SQSTM1 0 | WPMY1-TP53BP1-CLTA 0 | WPMY1-TUBA1B-RELA 0

Cc1ccc(Nc2nnc(-c3ccc([N+](=O)[O-])cc3)o2)cc1Cl
inactive: A549-ACTB-RAB5A 0 | A549-CANX-COX4 0 | A549-GM130-SQSTM1 0 | A549-TP53BP1-CLTA 0 | A549-TUBA1B-RELA 0 | HepG2-ACTB-RAB5A 0 | HepG2-CANX-COX4 0 | HepG2-GM130-SQSTM1 0 | HepG2-TP53BP1-CLTA 0 | HepG2-TUBA1B-RELA 0 | WPMY1-ACTB-RAB5A 0 | WPMY1-CANX-COX4 0 | WPMY1-GM130-SQSTM1 0 | WPMY1-TP53BP1-CLTA 0 | WPMY1-TUBA1B-RELA 0

CCC(CC)(NC(=O)C(C)C)C(=O)N[C@@H](CCCNC(=N)N)C(=O)NC1(C(=O)NC(c2ccc(F)cc2)c2ccc(F)cc2)CCCC1
inactive: A549-ACTB-RAB5A 0 | A549-CANX-COX4 0 | A549-GM130-SQSTM1 0 | A549-TP53BP1-CLTA 0 | A549-TUBA1B-RELA 0 | HepG2-ACTB-RAB5A 0 | HepG2-CANX-COX4 0 | HepG2-GM130-SQSTM1 0 | HepG2-TP53BP1-CLTA 0 | HepG2-TUBA1B-RELA 0 | WPMY1-ACTB-RAB5A 0 | WPMY1-CANX-COX4 0 | WPMY1-GM130-SQSTM1 0 | WPMY1-TP53BP1-CLTA 0 | WPMY1-TUBA1B-RELA 0
